# TSHR antagonist: human thyrotropin receptor antagonism | TSHR-expressing cells, TSH-stimulated cAMP HTRF, 2 h; hits give low values | activity change, negative = inhibition, % at 11.5 µM | 330,000 tested, 0.2% active;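 active = activity change below a set negative limit, meaning inhibition stronger than a set level, cut at about -70% in these data; inconclusive = activity change between two set negative limits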; also: % is scaled to controls: 0 for no effect and ±100 for the full control effect
# Target sequence (P16473 whole entry, looked up): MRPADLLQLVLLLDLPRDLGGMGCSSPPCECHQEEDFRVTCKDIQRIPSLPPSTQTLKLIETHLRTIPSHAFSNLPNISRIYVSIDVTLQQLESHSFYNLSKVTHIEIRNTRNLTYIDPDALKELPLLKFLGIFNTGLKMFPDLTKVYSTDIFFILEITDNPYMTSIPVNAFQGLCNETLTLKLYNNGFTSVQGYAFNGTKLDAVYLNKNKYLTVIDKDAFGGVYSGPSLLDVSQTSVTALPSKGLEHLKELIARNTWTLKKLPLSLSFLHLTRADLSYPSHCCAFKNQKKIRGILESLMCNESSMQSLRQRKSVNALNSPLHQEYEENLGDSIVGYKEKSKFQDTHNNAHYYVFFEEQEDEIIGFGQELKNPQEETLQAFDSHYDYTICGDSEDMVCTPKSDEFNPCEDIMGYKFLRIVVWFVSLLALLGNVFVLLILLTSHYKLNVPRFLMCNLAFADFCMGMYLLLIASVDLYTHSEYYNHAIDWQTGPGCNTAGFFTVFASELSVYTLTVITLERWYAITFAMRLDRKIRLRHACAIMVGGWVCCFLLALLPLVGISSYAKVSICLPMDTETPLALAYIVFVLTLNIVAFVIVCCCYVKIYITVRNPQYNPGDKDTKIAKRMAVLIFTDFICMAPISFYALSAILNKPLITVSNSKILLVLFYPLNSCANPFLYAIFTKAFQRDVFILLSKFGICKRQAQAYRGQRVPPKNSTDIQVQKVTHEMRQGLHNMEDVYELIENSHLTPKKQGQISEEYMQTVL
#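 Read-out is FRET at 665 nm (cryptate excitation 337 nm) from a cryptate-tagged anti-cAMP antibody, competed by cell cAMP against cAMP-d2. Compounds are tested on freshly harvested TSHR cells challenged with 4nM TSH (EC80) for 2 hours at 37 deg C.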
# PLK1 PBD inh: inhibitors of human PLK1 polo-box domain binding; P53350; Plk1 PBD binding of FITC phosphopeptide, fluorescence polarization; Potency, µM, for inactives: max response, negative = inhibition, most hits filed as inhibitors; 360,000 tested, 2.8% active; AID 720504; also: potency is read from the fitted curve at half-maximal effect; series mostly up to about 57 µM; % is scaled to controls: 0 for no effect and ±100 for the full control effect; nearly all actives have a fitted effect of over 65% in size
# Vif-A3F inh: blocks the Vif interaction with APOBEC3F; HeLa A3F-eYFP + Vif (tagged APOBEC3F with the HIV-1 protein that degrades it), YFP fluorescence increase; Potency, µM (doses to about 46.1 µM), for inactives: top-dose activity, negative = active; 390,000 tested, 0.2% active; AID 602313; also: potency is read from the fitted curve at half-maximal effect; % of control where 0% means no effect; nearly all actives have a fitted effect of over 65% in size
#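 HeLa cells stably expressing Vif plus C-terminally eYFP-tagged A3F were seeded, incubated overnight at 37 deg C, dosed with compound, incubated overnight again at 37 deg C. Yellow fluorescence (Ex 488/Em 500-530) reported blocked Vif-mediated A3F-eYFP degradation.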
# VDR inh: inhibitors of human vitamin D receptor. P11473. VDR-SRC2-3 peptide fluorescence polarization, 2 h. Potency, µM, without a hit: max response, negative = inhibition, most hits filed as inhibitors. 400,000 tested, 0.93% active. AID 504847; also: potency is read from the fitted curve at half-maximal effect; % is scaled to controls: 0 for no effect and ±100 for the full control effect
#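 Two reagent solutions held at 4 deg C in the dark were dispensed, compounds pinned at 23 nl, and the mixture incubated 2 h at room temperature. Read-out: fluorescence polarization of VDR–SRC2-3 peptide binding.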
# Vif-A3G inh: Vif-A3G binding inhibition. Q9HC16. HeLa A3G-eYFP + Vif (tagged APOBEC3G with the HIV-1 protein that degrades it), YFP fluorescence, overnight. Potency, µM (doses to about 46.1 µM), inactives show at the top dose activity, negative = active, actives largely listed as inhibitors. 410,000 tested, 0.076% active; also: potency is read from the fitted curve at half-maximal effect; % is scaled to controls: 0 for no effect and ±100 for the full control effect; nearly all actives have a fitted effect of over 60% in size
#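 Read-out is eYFP fluorescence (Ex 488/Em 500-530) from Vif-expressing HeLa A3G-eYFP cells; more signal means A3G escaped Vif-mediated degradation. Cells plated overnight, compound pinned in, incubated overnight at 37 deg C.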
# USP1 UbRho: USP1-UAF1 deubiquitinase inhibition validated | shares compounds with VDR inh | Ub-Rhodamine cleavage, fluorescence kinetic read | Potency, µM (titrated, usually from 56.8 µM), for the others: top-dose activity change, negative = inhibition, hits mostly inhibitors | 50 tested, 50% active | AID 540327
# VDR inh confirm: confirmation of human vitamin D receptor inhibitors. VDR-coactivator inhibition assay, qHTS confirmation. shares compounds with VDR inh. Potency, µM, hits mostly inhibitors. 840 tested, 89% active; also: potency is read from the fitted curve at half-maximal effect
# VDR FP: VDR (human) coactivator binding inhibition, fluorescein polarization; 840 tested, 48% active; VDR-coactivator binding, fluorescein fluorescence polarization; Potency, µM (doses to about 57.1 µM), inactives show at the highest dose activity change, negative = inhibition, hits mostly inhibitors; AID 602200; shares compounds with VDR inh; also: potency is read from the fitted curve at half-maximal effect
# VDR bla: VDR (human) inhibition, cell-based beta-lactamase validation | VDR beta-lactamase reporter cells, FRET ratio; cells co-treated with VDR agonist LG190178 | 840 tested, 23% active | shares compounds with VDR inh | Potency, µM (doses to about 46.1 µM), for inactives: top-dose activity change, negative = inhibition, usual class: inhibitors; also: potency is read from the fitted curve at half-maximal effect; % is scaled to controls: 0 for no effect and ±100 for the full control effect
# VDR viability: cell toxicity, VDR inhibitor hit counter-screen. AID 602204. cytotoxicity counter-screen, cell viability, qHTS. 840 tested, 18% active. Potency, µM (series often up to 48.3 µM), inactives show at the highest dose activity change, negative = cytotoxicity, most hits filed as cytotoxic. shares compounds with VDR inh;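 also: potency is read from the fitted curve at half-maximal effect; plate controls were DMSO for no effect and high-concentration cycloheximide for full effect; nearly all actives have a fitted effect of over 75% in size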
# * = called active by the depositor; ? = inconclusive; nt = no result shown. Hits are enriched below; roughly 3.1% of the tested compounds scored in any of these assays. Unless noted, calls follow the shape of the dose curve; as a rule, active = well fitted curve in the direction sought with a large enough effect; inconclusive = small, poorly fitted or top-dose-only effect, or another doubt; inactive = no such curve, though single readings can be large; an effect the other way counts as inactive or inconclusive.
SMILES,TSHR antagonist,PLK1 PBD inh,Vif-A3F inh,VDR inh,Vif-A3G inh,VDR inh confirm,VDR FP,VDR bla,VDR viability,others
CCOc1ccc(NC(=O)N(Cc2c[nH]c3ccccc23)C2CCCCCC2)cc1,nt,nt,1%,-11%,14%,nt,nt,nt,nt,
COc1cnc(-c2ccccn2)nc1Oc1ccccc1Cl,8,3%,2%,3%,2%,nt,nt,nt,nt,
OCCN1CCN(CC/C=C2/c3ccccc3Sc3ccc(C(F)(F)F)cc32)CC1,-12,-2%,5%,?,-28%,nt,nt,nt,nt,USP1 UbRho=?
CCS(=O)(=O)c1ncc(Cl)c(C(=O)N2CCN(c3cccc(Cl)c3)CC2)n1,nt,nt,2%,8.9µM*,?,2.8*,2.8µM*,2.9µM*,9.5µM*,
Cc1ccc2ccc3cc(C(=O)N4CCN(c5ccccc5F)CC4)nc3c2[nH]1,nt,nt,-2%,8%,-5%,nt,nt,nt,nt,
O=S(=O)(c1ccc(N=C2NN=C(c3cc(F)ccc3F)CS2)cc1)N1CCOCC1,21,?,-1%,1.6µM*,-9%,2.5*,?,-24%,?,
Cc1ccc(/C(O)=C2/C(=O)C(=O)OC2c2ccc(Cl)cc2)cc1 (stereo not given),4,?,-2%,?,-1%,11*,10µM*,-1%,15%,
C=CCSc1nc2sc3c(c2c(=O)n1CC)CCc1ccccc1-3,7,3µM*,-3%,25µM*,1%,2.7*,?,32%,-3%,
O=C1NC(=O)/C(=C/c2ccccc2OCc2ccccc2)S1,-31,?,-3%,-28%,-1%,nt,nt,nt,nt,
Clc1ccc(-c2cnc3cccnn23)cc1,nt,-11%,nt,nt,-2%,nt,nt,nt,nt,
Cc1cc(C)c(C#N)c(=N)o1,9,4.7µM*,3%,45µM*,1%,?,?,-21%,4%,
CC(C)(C)C1C/C(=C/c2ccccn2)C(=O)/C(=C/c2ccccn2)C1 (stereo not given),-22,?,3%,?,?,2.5*,2µM*,1µM*,12µM*,
O=c1c(Cl)c(Cl)cnn1Cc1nnc(-c2ccc(Cl)cc2)o1,-19,?,7%,?,?,?,?,?,?,
O=[N+]([O-])CC(c1ccc(F)cc1)c1c[nH]c2ccccc12 (stereo not given),7,6%,0%,13%,?,nt,nt,nt,nt,
O=C1NN(c2ccccc2)C(=O)/C1=C/c1ccc(Sc2ccc(Cl)cc2)o1,-8,3µM*,3%,79µM*,0%,?,?,-5%,nt,
O=C(NCCc1ccccc1)c1ccc2nc(-c3ccco3)c(-c3ccco3)nc2c1,9,?,-2%,?,-9%,3.5*,8.9µM*,-1%,12%,
CCCOc1ccc(C(=O)CCNC(Cc2c[nH]c3ccccc23)C(=O)O)cc1 (stereo not given),0,5.3µM*,0%,45µM*,-4%,19*,?,12%,?,
CCOC(=O)c1c2c(n(-c3ccc(OC)cc3)c1C)C(=O)C(=O)c1ccccc1-2,nt,?,8%,18µM*,-14%,12*,11µM*,5.8µM*,6.3µM*,
COc1ccc(NS(=O)(=O)c2cc([N+](=O)[O-])ccc2NN=Cc2ccccc2OCC(=O)O)cc1,4,?,-8%,?,-12%,nt,nt,nt,nt,
C=CCOC(/C=C/c1ccccc1)C[Si](C)(C)C (stereo not given),nt,nt,nt,?,-3%,nt,nt,nt,nt,
CC(=O)Nc1ccc(-c2csc(N3CCC(C(N)=O)CC3)n2)cc1,-4,nt,nt,nt,nt,nt,nt,nt,nt,
CC1(C)OC[C@@H]2O[C@@]3(C(=O)O)OC(C)(C)O[C@@H]3[C@@H]2O1,nt,nt,nt,-11%,nt,nt,nt,nt,nt,
COCCn1c(-c2ccc(OC)cc2)nc2ccccc21,11,-1%,-2%,-9%,-5%,nt,nt,nt,nt,
O=C(O)COc1ccc(/C=C/C(=O)c2ccc(C3CCCCC3)cc2)cc1,-32,24µM*,0%,?,-29%,7.1*,13µM*,?,-8%,
CC1=C(C)CS(=O)N(S(=O)(=O)c2ccccc2)C1 (stereo not given),10,1.5µM*,?,3.2µM*,-6%,3.8*,?,8%,0%,
SMILES,TSHR antagonist,PLK1 PBD inh,Vif-A3F inh,VDR inh,Vif-A3G inh,VDR inh confirm,VDR FP,VDR bla,VDR viability,others
COc1cc(/C=C/C(=O)c2ccc(F)cc2)cc(OC)c1OC,8,-7%,12%,32µM*,?,21*,?,?,?,
CC1=NNC(=O)/C1=C\c1cn(-c2ccccc2)nc1-c1ccc(F)cc1,-5,1.5µM*,-27%,45µM*,?,7.5*,?,15µM*,7.3µM*,
N#CC[n+]1cccc(Br)c1,nt,nt,nt,nt,3%,nt,nt,nt,nt,
CCOc1c(Br)cc(C2C=C(C(=O)O)Nc3ncnn32)cc1OC (stereo not given),nt,nt,-6%,-14%,-3%,nt,nt,nt,nt,
CC(OCc1ccccc1)C(NC(=O)OC(C)(C)C)C(=O)NC1COC2CC(n3cc(F)c(=O)[nH]c3=O)OC12 (stereo not given),nt,nt,nt,-27%,3%,nt,nt,nt,nt,
CCCN1CNc2c(c(=O)[nH]c(=S)n2CCc2ccc(C)cc2C)C1,nt,nt,nt,-5%,nt,nt,nt,nt,nt,
CCOc1ccc(/C=C/C(=O)c2c(O)c3ccccc3oc2=O)cc1,8,-12%,5%,8.9µM*,0%,8.4*,171%,-19%,?,
O=C1C(Cl)=C(NC(=O)c2ccccc2)C(=O)C(Cl)=C1NC(=O)c1ccccc1,-85*,1.3µM*,8%,35µM*,0%,4.2*,?,3.7µM*,12µM*,
Nc1c(N=Nc2ccc([N+](=O)[O-])cc2)c(S(=O)(=O)O)cc2cc(S(=O)(=O)O)c(/C=C/c3ccccc3)c(O)c12,nt,nt,nt,nt,3%,nt,nt,nt,nt,
COc1ccccc1C(=O)Nc1c(C(=O)N(C)c2ccccc2)sc2nc(C)cc(C)c12,nt,nt,3%,-12%,0%,nt,nt,nt,nt,
COc1ccc(/C=C2\SC(=O)NC2=S)cc1OC,-12,27µM*,?,10µM*,-23%,3*,24%,21%,-12%,
N#C/C(=C\c1ccco1)c1nc2ccccc2s1,-1,-12%,?,-2%,?,nt,nt,nt,nt,
COc1ccc2c(c1)C(=O)[C@H](OC(=O)NS(=O)(=O)c1ccc(C)cc1)[C@@H](c1ccc(OC)c(Br)c1)O2,nt,nt,nt,3%,nt,nt,nt,nt,nt,
